Data: the antibiotic and cytotoxicity screens of Wong et al. (2023)
Screen size: about 39,000 compounds; about 3,300 (8.5%) were called active. This excerpt belongs to a sample that is enriched for actives.

These compounds were tested on HepG2 (assay: cytotoxicity call (relative viability < 0.9)). Details: 10 µM.

Compound | cytotoxicity call
C[C@@H]1CCCCO[C@H](CN(C)S(=O)(=O)c2cccs2)[C@H](C)CN([C@H](C)CO)C(=O)c2cc(NC(=O)NC3CCCCC3)ccc2O1 | inactive
COc1ccccc1CN1C(=O)c2ccccc2[C@](Cc2ccccc2I)(C(=O)NCC(C)C)[C@@H]1c1ccc(CO)cc1 | inactive
CC(C)(C)C1CCC(OC[C@@H](O)CN2CCC(CN3C(=O)c4cccc5cccc(c45)C3=O)CC2)CC1 (stereo partly specified) | active
CN(C)CCN(Cc1ccccc1)c1ccccn1.O=C(O)CC(O)(CC(=O)O)C(=O)O | active
C[C@@H]1CN([C@H](C)CO)C(=O)c2cc(NC(=O)Nc3ccccc3)ccc2O[C@@H](C)CCCCO[C@H]1CN(C)Cc1ccc2c(c1)OCO2 | inactive
CN1CCN(C(c2ccccc2)c2ccccc2)CC1 | inactive
COc1ccc(S(=O)(=O)Nc2ccc3c(c2)C(=O)N([C@@H](C)CO)C[C@H](C)[C@@H](CN(C)Cc2ccc(C(F)(F)F)cc2)OCCCC[C@H](C)O3)cc1 | inactive
COc1cccc(CN(C)C[C@H]2OCc3ccccc3-c3c(n(C)c4ccccc34)C(=O)N([C@@H](C)CO)C[C@@H]2C)c1 | inactive
COc1ccc(NC(=O)Nc2ccc3c(c2)C(=O)N([C@H](C)CO)C[C@H](C)[C@@H](CN(C)Cc2ccc(C(=O)O)cc2)OCCCC[C@H](C)O3)cc1 | inactive
C[C@H]1CN([C@@H](C)CO)C(=O)c2cccc(NC(=O)Nc3ccc4c(c3)OCO4)c2O[C@@H]1CN(C)S(=O)(=O)c1cn(C)cn1 | inactive
COc1ccc(NC(=O)N[C@@H]2CC[C@@H](CCNC(=O)CN3CCOCC3)O[C@@H]2CO)cc1 | inactive
COc1ccc(S(=O)(=O)N(C)C[C@H]2OCCCC[C@@H](C)Oc3ccc(NS(C)(=O)=O)cc3C(=O)N([C@H](C)CO)C[C@@H]2C)cc1 | inactive
CN1C(=O)c2cc(NC(=O)c3ccc(F)c(F)c3)ccc2OC[C@@H]2O[C@@H](CC(=O)N3CCOCC3)CC[C@H]21 | inactive
COc1ccc(NC(=O)N(C)C[C@@H]2Oc3ccc(NC(=O)CCN4CCOCC4)cc3CC(=O)N([C@H](C)CO)C[C@@H]2C)cc1 | inactive
COc1ccc(NC(=O)Nc2cccc3c2O[C@@H](CN(C)Cc2ccc(C(F)(F)F)cc2)[C@H](C)CN([C@@H](C)CO)C3=O)cc1 | inactive
COc1ccc(S(=O)(=O)Nc2ccc3c(c2)C(=O)N([C@H](C)CO)C[C@H](C)[C@H](CN(C)Cc2ccc4c(c2)OCO4)OCCCC[C@H](C)O3)cc1 | active
CCCCCCCCCCCCC[N+](C)(C)Cc1ccccc1.O.[Cl-] | active
CC(C)Oc1oc(C(=O)NC2CCCCC2)c(-c2ccc(Cl)cc2)c1S(=O)(=O)c1ccc(Cl)cc1 | inactive
C[C@@H]1CCCCO[C@@H](CN(C)Cc2ccc(C(F)(F)F)cc2)[C@H](C)CN([C@H](C)CO)C(=O)c2cc(NS(=O)(=O)c3ccc(F)cc3)ccc2O1 | inactive
COc1ccc(NC(=O)Nc2ccc3c(c2)C(=O)N([C@H](C)CO)C[C@H](C)[C@H](CN(C)Cc2ccc(Oc4ccccc4)cc2)O3)cc1 | inactive
C[C@H](CO)N1C[C@H](C)[C@H](CN(C)S(=O)(=O)c2ccc(F)cc2)OCCCC[C@H](C)Oc2ccc(NC(=O)Nc3ccc(C(F)(F)F)cc3)cc2C1=O | inactive
O=C1c2ccccc2[C@](Cc2ccccc2I)(C(=O)NCCN2CCOCC2)[C@H](c2ccc(CO)cc2)N1C1CCCCC1 | active
COc1ccc(CN(C)C[C@@H]2OCCCC[C@@H](C)Oc3ccc(NC(=O)NC4CCCCC4)cc3C(=O)N([C@H](C)CO)C[C@H]2C)cc1 | inactive
Cn1c([N+](=O)[O-])cnc1COC(N)=O | inactive
C[C@H]1[C@H]([Si](C)(C)F)[C@@H](CCn2cc([C@H](O)c3ccccc3)nn2)O[C@]12C(=O)N(c1ccccc1)c1ccccc12 | inactive
C[C@@H]1CN([C@@H](C)CO)C(=O)c2cc(NS(=O)(=O)c3ccc(Cl)cc3)ccc2O[C@@H](C)CCCCO[C@@H]1CN(C)C(=O)Nc1cccc2ccccc12 | inactive

Compound | cytotoxicity call
COc1ccc([C@H]([C@H](Cc2ccccc2)OC(C)=O)N(C[C@H](/C=C/c2ccccc2)NC(=O)C(Cl)(Cl)Cl)[C@@H](Cc2ccccc2)C(OC)OC)cc1 | inactive
COc1ccc(NC(=O)N(C)C[C@@H]2Oc3ncc(-c4cccc(C(F)(F)F)c4)cc3C(=O)N([C@H](C)CO)C[C@@H]2C)cc1 | inactive
C[C@@H]1CN([C@@H](C)CO)C(=O)c2cc(NS(=O)(=O)c3ccc(F)cc3)ccc2O[C@@H](C)CCCCO[C@H]1CN(C)CC1CCCCC1 | inactive
C[C@@H](CO)N1CC[C@H](CN(C)Cc2ccc(Oc3ccccc3)cc2)Oc2c(NC(=O)c3ccncc3)cccc2C1=O | inactive
COCC#Cc1ccc2c(c1)O[C@@H](CN(C)S(=O)(=O)c1ccc(OC)cc1)[C@H](C)CN([C@H](C)CO)S2(=O)=O | inactive
COc1ccc(S(=O)(=O)N2C[C@@H](O)COC[C@H]3O[C@H](CC(=O)NCc4ccc(Cl)c(Cl)c4)CC[C@@H]32)cc1 | inactive
C[C@H]1CCCCO[C@H](CN(C)C(=O)NC2CCCCC2)[C@@H](C)CN([C@@H](C)CO)C(=O)c2cc(NC(=O)c3ccncc3)ccc2O1 | inactive
CC(C)C1=CC2=CCC3C(C)(C(=O)O)CCCC3(C)C2CC1 (stereo unspecified) | inactive
COc1ccc(CN(C)C[C@H]2OCCCC[C@H](C)Oc3ccc(NC(=O)c4ccccc4)cc3C(=O)N([C@H](C)CO)C[C@H]2C)cc1 | inactive
O=C(C[C@@H]1C[C@@H]2c3cc(NC(=O)Nc4ccc(C(F)(F)F)cc4)ccc3O[C@@H]2[C@@H](CO)O1)NC1CCCCC1 | inactive
COCCOC(=O)N1C(=O)[C@@]2(c3cc(C#CCC(C(=O)OC)C(=O)OC)ccc31)[C@H](C(=O)N1CCCCCCC1)[C@H]1C(=O)O[C@H](c3ccccc3)[C@H](c3ccccc3)N1[C@@H]2c1ccc(O)cc1 | active
C[C@@H]1CN([C@@H](C)CO)C(=O)c2cc(NC(=O)C3CC3)ccc2O[C@@H]1CN(C)S(=O)(=O)c1ccc(Cl)cc1 | inactive
C[C@@H]1CN([C@H](C)CO)C(=O)c2cccc(NC(=O)c3ccc(-c4nccs4)cc3)c2O[C@@H]1CN(C)Cc1ccc(C(F)(F)F)cc1 | active
C[C@@H]1CN([C@@H](C)CO)C(=O)Cc2cc(NS(=O)(=O)c3cn(C)cn3)ccc2O[C@H]1CN(C)C(=O)NC1CCCCC1 | inactive
C[C@H]1CN([C@@H](C)CO)C(=O)c2cc(C#CCN(C)C)cnc2O[C@H]1CN(C)S(C)(=O)=O | inactive
C[C@@H]1CN([C@@H](C)CO)C(=O)c2cc(NC(=O)Nc3ccc4c(c3)OCO4)ccc2O[C@@H](C)CCCCO[C@H]1CN(C)C(=O)Nc1ccc(C(F)(F)F)cc1 | inactive
O=C(C[C@H]1CC[C@@H]2[C@H](COC[C@@H](O)CN2C(=O)Nc2cc(Cl)cc(Cl)c2)O1)N1CCOCC1 | inactive
C[C@H](C(=O)O)N1CCCC1=O | inactive
Cc1ccc(S(=O)(=O)Nc2ccc3c(c2)C(=O)N([C@H](C)CO)C[C@@H](C)[C@H](CN(C)C(=O)Nc2ccc(F)cc2)OCCCC[C@H](C)O3)cc1 | active
COc1cccc(C#Cc2ccc([C@H]3[C@H](CO)N4C(=O)CN(S(=O)(=O)c5ccccc5C)C[C@@H]34)cc2)c1 | inactive
Cc1ccc(S(=O)(=O)Nc2ccc3c(c2)C(=O)N([C@@H](C)CO)C[C@@H](C)[C@@H](CN(C)Cc2ccc4c(c2)OCO4)OCCCC[C@H](C)O3)cc1 | inactive
CCC(=O)Nc1ccc2c(c1)OC[C@H](C)N(C(=O)CN1CCOCC1)C[C@H](C)[C@@H](OC)CN(C)C2=O | inactive
COc1ccc(NC(=O)Nc2cccc3c2O[C@@H](CN(C)Cc2ccc(Oc4ccccc4)cc2)[C@H](C)CN([C@@H](C)CO)C3=O)cc1 | active
O=P(O)(O)C(Cl)(Cl)P(=O)(O)O | active
CN(C)C(=O)c1ccc(-c2ccc3n(c2=O)C[C@H]2[C@H](CO)[C@@H](C(=O)NCCc4ccccc4)N[C@@H]32)cc1 | inactive
C[C@@H]1CCCCO[C@@H](CN(C)S(=O)(=O)c2cn(C)cn2)[C@@H](C)CN([C@H](C)CO)C(=O)c2cc(NS(=O)(=O)c3ccccc3)ccc2O1 | inactive

Compound | cytotoxicity call
NCC[C@H]1CC[C@H](NC(=O)Cc2ccncc2)[C@@H](CO)O1 | inactive
C[C@@H]1CN([C@@H](C)CO)C(=O)c2cc(-c3cncnc3)cnc2O[C@H]1CN(C)C(=O)Nc1ccc2c(c1)OCO2 | inactive
Cc1ccc(S(=O)(=O)Nc2ccc3c(c2)CC(=O)N([C@H](C)CO)C[C@@H](C)[C@@H](CN(C)Cc2ccc(C(F)(F)F)cc2)O3)cc1 | active
C[C@H](CO)N1C[C@H](C)[C@H](CN(C)C(=O)C2CCCCC2)Oc2cc(C#Cc3ccncc3)ccc2S1(=O)=O | active
CO[C@H](C(=O)N(C)C[C@@H]1OCc2ccccc2-c2c(n(C)c3ccccc23)C(=O)N([C@H](C)CO)C[C@H]1C)c1ccccc1 | inactive
COCC#Cc1cnc2c(c1)C(=O)N([C@H](C)CO)C[C@@H](C)[C@H](CN(C)S(=O)(=O)c1cn(C)cn1)O2 | inactive
C[C@H](CO)N1C[C@H](C)[C@@H](CN(C)C(=O)NC2CCCCC2)OCCCC[C@H](C)Oc2ccc(NC(=O)Nc3ccccc3)cc2C1=O | inactive
C[C@@H]1CN([C@H](C)CO)C(=O)Cc2cc(NC(=O)Cc3cn(C)c4ccccc34)ccc2O[C@H]1CN(C)Cc1ccc(C(F)(F)F)cc1 | inactive
CO[C@@H](CN(C)S(=O)(=O)c1cccc(Cl)c1)[C@@H](C)CN([C@@H](C)CO)S(=O)(=O)c1cccc(Cl)c1 | inactive
C[C@@H]1CCCCO[C@@H](CN(C)Cc2ccc(C(F)(F)F)cc2)[C@H](C)CN([C@@H](C)CO)C(=O)c2cc(NC(=O)CCC(F)(F)F)ccc2O1 | active
C[C@@H]1CC=CC[C@H](c2cccc(Cl)c2)NC(=O)[C@@H](Cc2ccccc2)N(C)C(=O)c2ccccc2O1 | inactive
C[C@@H]1CCCCO[C@H](CN(C)C(=O)CCC(F)(F)F)[C@@H](C)CN([C@H](C)CO)C(=O)c2cc(NC(=O)CCC(F)(F)F)ccc2O1 | inactive
CN(C)C/C=C/C(=O)Nc1ccc(C(=O)Nc2cccc(Nc3ncc(Cl)c(-c4c[nH]c5ccccc45)n3)c2)cc1 | active
CC(C)C[C@@H](NC(=O)[C@@H](C)N)C(=O)O | inactive
NC(=O)c1ccc([N+](=O)[O-])cc1Cl | inactive
C[C@@H]1CN([C@H](C)CO)C(=O)c2cc(NC(=O)Nc3cccc4ccccc34)ccc2O[C@H]1CN(C)Cc1ccccc1 | inactive
C[C@H](CO)N1C[C@H](C)[C@H](CN(C)CC2CC2)OCCCC[C@H](C)Oc2ccc(NC(=O)Nc3ccc(C(F)(F)F)cc3)cc2C1=O | active
C[C@H]1CN([C@@H](C)CO)C(=O)c2cccc(NS(C)(=O)=O)c2O[C@H]1CN(C)S(=O)(=O)c1ccc(Cl)cc1 | inactive
CCS(=O)(=O)Nc1ccc2c(c1)C(=O)N(C)[C@@H]1CC[C@H](CC(=O)NCc3ccccc3F)O[C@H]1CO2 | inactive
C[C@H]1CN([C@@H](C)CO)C(=O)c2cccc(NC(=O)c3nc4ccccc4s3)c2O[C@@H]1CN(C)Cc1ccc(-c2ccccc2)cc1 | inactive
C[C@H]1CCCCO[C@H](CN(C)C(=O)Nc2cccc3ccccc23)[C@@H](C)CN([C@@H](C)CO)C(=O)c2cc(NC(=O)NC3CCCCC3)ccc2O1 | inactive
C[C@H](CO)N1C[C@H](C)[C@H](CN(C)C(=O)NC2CCCCC2)OCCCC[C@H](C)Oc2ccc(NC(=O)Nc3ccc(C(F)(F)F)cc3)cc2C1=O | active
OCC1CCNCC1 | inactive
C[C@@H]1CCCCO[C@@H](CN(C)CC2CCCCC2)[C@H](C)CN([C@H](C)CO)C(=O)c2cc(NC(=O)Nc3cccc4ccccc34)ccc2O1 | active
